According to PubChem BioAssay AID1159580 (chemical genetic matrix, 2015):
Screen size: about 5,500 compounds; about 2,000 (36%) were called active. Roughly 18% stayed inconclusive and do not appear here. Cut-off read from the data, not from the text of the source: active = normalized growth mostly below about 0.91 (no sharp cut-off); inconclusive = no clear call, values can overlap the other calls; inactive = mostly above about 0.92. The list shows a part of the results.

Test: chemical genetic growth profiling, strain panel (AID 1159580);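 note: tested at 20 µM; growth read once vehicle control cultures reached saturation at 30 °C; 1 = growth at the plate median or of vehicle wells; lower values mean less growth of the strain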
Conditions: growth OD
[1] = S. cerevisiae deletion strains, locus YAL013W, strain DEP1, stronger effect = lower value
[2] = S. cerevisiae deletion strains, locus YBR229C, strain ROT2, stronger effect = lower value
[3] = S. cerevisiae deletion strains, locus YDL101C, strain DUN1, stronger effect = lower value
[4] = S. cerevisiae deletion strains, locus YDL134C, strain PPH21, stronger effect = lower value
[5] = S. cerevisiae deletion strains, locus YDR150W, strain NUM1, stronger effect = lower value
[6] = S. cerevisiae deletion strains, locus YEL061C, strain CIN8, stronger effect = lower value
[7] = S. cerevisiae deletion strains, locus YGR078C, strain PAC10, stronger effect = lower value
[8] = S. cerevisiae deletion strains, locus YHR030C, strain SLT2, stronger effect = lower value
[9] = S. cerevisiae deletion strains, locus YHR087W, strain rtc3, stronger effect = lower value
[10] = S. cerevisiae deletion strains, locus YJL187C, strain SWE1, stronger effect = lower value
[11] = S. cerevisiae deletion strains, locus YJR043C, strain POL32, stronger effect = lower value
[12] = S. cerevisiae deletion strains, locus YJR075W, strain HOC1, stronger effect = lower value
[13] = S. cerevisiae deletion strains, locus YLR039C, strain RIC1, stronger effect = lower value
[14] = S. cerevisiae deletion strains, locus YLR058C, strain SHM2 (second series), stronger effect = lower value
[15] = S. cerevisiae deletion strains, locus YLR085C, strain ARP6, stronger effect = lower value
[16] = S. cerevisiae deletion strains, locus YLR262C, strain YPT6, stronger effect = lower value
[17] = S. cerevisiae deletion strains, locus YML094W, strain GIM5, stronger effect = lower value
[18] = S. cerevisiae deletion strains, locus YMR219W, strain ESC1, stronger effect = lower value
[19] = S. cerevisiae deletion strains, locus YMR263W, strain SAP30, stronger effect = lower value
[20] = S. cerevisiae deletion strains, locus YNL153C, strain GIM3, stronger effect = lower value
[21] = S. cerevisiae deletion strains, locus YNL298W, strain CLA4 (second series), stronger effect = lower value
[22] = S. cerevisiae deletion strains, locus YNL322C, strain KRE1, stronger effect = lower value
[23] = S. cerevisiae deletion strains, locus YNR030W, strain Alg12, stronger effect = lower value
[24] = S. cerevisiae deletion strains, locus YOL006C, strain TOP1, stronger effect = lower value
[25] = S. cerevisiae deletion strains, locus YPL055C, strain LGE1, stronger effect = lower value
[26] = S. cerevisiae deletion strains, locus YPL241C, strain CIN2, stronger effect = lower value
[27] = S. cerevisiae deletion strains, locus YPR135W, strain CTF4, stronger effect = lower value
[28] = S. cerevisiae strains, strain wild type, stronger effect = lower value
[29] = S. cerevisiae deletion strains, locus YGR229C, strain SMI1, stronger effect = lower value
[30] = S. cerevisiae deletion strains, locus YKL190W, strain CNB1, stronger effect = lower value
[31] = S. cerevisiae deletion strains, locus YMR307W, strain GAS1, stronger effect = lower value
[32] = S. cerevisiae deletion strains, locus YNL128W, strain TEP1, stronger effect = lower value

Measured: normalized growth

CCOC(=O)c1sc(SC(C)C)c2c1CCCC2=O
inactive: [1] 0.979 | [2] 0.969 | [3] 0.973 | [5] 1.06 | [7] 0.982 | [9] 0.978 | [11] 1.02 | [12] 0.93 | [14] 0.974 | [16] 0.864 | [17] 0.911 | [18] 0.969 | [19] 1.03 | [20] 0.978 | [22] 0.97 | [24] 0.738 | [25] 1.04 | [27] 0.762 | [28] 0.951
active: [4] 0.82 | [6] 0.795 | [8] 0.53 | [10] 0.851 | [13] 0.785 | [15] 0.646 | [21] 0.835 | [23] 0.884 | [26] 0.801

CCOC(=O)c1sc(S(C)(=O)=O)c2c1CCCC2O (centres undefined)
inactive: [1] 1.02 | [2] 1 | [3] 0.995 | [4] 1.01 | [5] 0.95 | [6] 1.02 | [7] 1 | [29] 1 | [8] 1.03 | [9] 0.995 | [11] 0.98 | [12] 1.01 | [30] 1 | [13] 1.05 | [14] 1.01 | [15] 1.08 | [16] 1.04 | [17] 1.03 | [18] 1.01 | [19] 1.04 | [31] 1.08 | [20] 1 | [21] 1.03 | [22] 1.02 | [23] 1.03 | [25] 0.952 | [26] 1.02 | [27] 1.05 | [28] 1.01

Cn1[nH]c(=O)cc1C(=O)NN
inactive: [1] 1 | [2] 1.02 | [3] 1 | [4] 0.996 | [5] 1.01 | [6] 1.03 | [7] 1 | [8] 1.11 | [9] 1 | [10] 0.998 | [11] 1.01 | [12] 0.992 | [13] 0.998 | [14] 0.985 | [15] 0.978 | [16] 1.11 | [17] 0.99 | [18] 1 | [19] 0.991 | [31] 0.899 | [32] 0.981 | [20] 1.05 | [21] 1.03 | [22] 0.995 | [23] 1.01 | [25] 0.995 | [26] 0.992 | [27] 1.12 | [28] 0.986

COC(=O)C1OC(=O)C2OC23C1(C)CCC1C2(C)C(OC(C)=O)CC(OC(C)=O)C(C)(C)C2CC(=O)C13C (centres undefined)
inactive: [1] 1.02 | S. cerevisiae deletion strains, locus YBR021W, strain FUR4, stronger effect = lower value 0.914 | [2] 1 | S. cerevisiae deletion strains, locus YCL029C, strain bik1, stronger effect = lower value 0.987 | S. cerevisiae deletion strains, locus YDL035C, strain GPR1, stronger effect = lower value 1 | S. cerevisiae deletion strains, locus YDL074C, strain BRE1, stronger effect = lower value 1.03 | [3] 0.997 | [4] 0.998 | S. cerevisiae deletion strains, locus YDL185W, strain tfp1, stronger effect = lower value 0.962 | S. cerevisiae deletion strains, locus YDL192W, strain arf1, stronger effect = lower value 0.988 | S. cerevisiae deletion strains, locus YDR101C, strain arx1, stronger effect = lower value 0.999 | [5] 0.969 | S. cerevisiae deletion strains, locus YDR162C, strain NBP2, stronger effect = lower value 1.01 | S. cerevisiae deletion strains, locus YDR318W, strain mcm21, stronger effect = lower value 0.988 | S. cerevisiae deletion strains, locus YDR388W, stronger effect = lower value 1 | S. cerevisiae deletion strains, locus YDR502C, strain sam2, stronger effect = lower value 0.996 | [6] 1 | S. cerevisiae deletion strains, locus YER110C, stronger effect = lower value 0.985 | S. cerevisiae deletion strains, locus YER155C, strain BEM2, stronger effect = lower value 0.929 | S. cerevisiae deletion strains, locus YER167W, strain BCK2, stronger effect = lower value 0.984 | S. cerevisiae deletion strains, locus YGL078C, strain dbp3, stronger effect = lower value 0.979 | S. cerevisiae deletion strains, locus YGL086W, strain mad1, stronger effect = lower value 0.982 | S. cerevisiae deletion strains, locus YGL248W, strain PDE1, stronger effect = lower value 0.983 | [7] 1 | S. cerevisiae deletion strains, locus YGR135W, strain pre9, stronger effect = lower value 0.997 | [29] 1 | S. cerevisiae deletion strains, locus YGR252W, strain gcn5, stronger effect = lower value 1.01 | [8] 0.997 | S. cerevisiae deletion strains, locus YHR079C, strain IRE1 (second series), stronger effect = lower value 0.998 | S. cerevisiae deletion strains, locus YHR094C, strain hxt1, stronger effect = lower value 0.972 | S. cerevisiae deletion strains, locus YHR129C, strain ARP1, stronger effect = lower value 1 | S. cerevisiae deletion strains, locus YHR200W, strain rpn10, stronger effect = lower value 0.985 | S. cerevisiae deletion strains, locus YIL066C, strain RNR3, stronger effect = lower value 1 | S. cerevisiae deletion strains, locus YIL073C, strain SPO22, stronger effect = lower value 0.883 | S. cerevisiae deletion strains, locus YIL125W, strain kgd1, stronger effect = lower value 1 | S. cerevisiae deletion strains, locus YIR030C, strain dcg1, stronger effect = lower value 0.998 | S. cerevisiae deletion strains, locus YJL095W, strain BCK1, stronger effect = lower value 1.05 | S. cerevisiae deletion strains, locus YJL134W, strain LCB3, stronger effect = lower value 0.994 | S. cerevisiae deletion strains, locus YJL168C, strain set2, stronger effect = lower value 1 | S. cerevisiae deletion strains, locus YJL187C, strain SWE1 (second series), stronger effect = lower value 0.996 | [11] 0.984 | [12] 1.01 | S. cerevisiae deletion strains, locus YKL009W, strain mrt4, stronger effect = lower value 0.967 | S. cerevisiae deletion strains, locus YKL068W, stronger effect = lower value 0.983 | S. cerevisiae deletion strains, locus YKL085W, strain MDH1 (second series), stronger effect = lower value 0.984 | S. cerevisiae deletion strains, locus YKL085W, strain MDH1, stronger effect = lower value 0.984 | [30] 1 | S. cerevisiae deletion strains, locus YKR001C, strain vps1, stronger effect = lower value 0.983 | [13] 0.963 | S. cerevisiae deletion strains, locus YLR058C, strain SHM2, stronger effect = lower value 1 | S. cerevisiae deletion strains, locus YLR102C, strain apc9, stronger effect = lower value 0.996 | [16] 0.966 | S. cerevisiae deletion strains, locus YLR268W, strain sec22, stronger effect = lower value 0.996 | S. cerevisiae deletion strains, locus YLR330W, strain CHS5, stronger effect = lower value 0.995 | S. cerevisiae deletion strains, locus YLR342W, strain FKS1 (second series), stronger effect = lower value 0.985 | S. cerevisiae deletion strains, locus YLR371W, strain rom2, stronger effect = lower value 0.981 | S. cerevisiae deletion strains, locus YLR418C, strain cdc73, stronger effect = lower value 1.05 | S. cerevisiae deletion strains, locus YML016C, strain PPZ1, stronger effect = lower value 0.997 | S. cerevisiae deletion strains, locus YML032C, strain rad52, stronger effect = lower value 0.977 | S. cerevisiae deletion strains, locus YML124C, strain tub3, stronger effect = lower value 0.992 | S. cerevisiae deletion strains, locus YMR078C, strain ctf18, stronger effect = lower value 0.992 | S. cerevisiae deletion strains, locus YMR223W, strain ubp8, stronger effect = lower value 0.974 | [19] 0.994 | [31] 1 | S. cerevisiae deletion strains, locus YNL067W, strain RPL9B, stronger effect = lower value 0.994 | [32] 1.02 | [20] 1 | S. cerevisiae deletion strains, locus YNL233W, strain BNI4, stronger effect = lower value 1.01 | S. cerevisiae deletion strains, locus YNL250W, strain rad50, stronger effect = lower value 0.987 | S. cerevisiae deletion strains, locus YNL271C, strain bni1, stronger effect = lower value 0.995 | S. cerevisiae deletion strains, locus YNL298W, strain CLA4, stronger effect = lower value 0.985 | S. cerevisiae deletion strains, locus YNL307C, strain MCK1, stronger effect = lower value 0.988 | [22] 1.01 | S. cerevisiae deletion strains, locus YNR052C, strain pop2, stronger effect = lower value 0.986 | [24] 1.04 | S. cerevisiae deletion strains, locus YOL012C, strain htz1 0.841 | S. cerevisiae deletion strains, locus YOL147C, strain pex11, stronger effect = lower value 0.99 | S. cerevisiae deletion strains, locus YOR061W, strain CKA2, stronger effect = lower value 1 | S. cerevisiae deletion strains, locus YOR069W, strain VPS5, stronger effect = lower value 0.996 | S. cerevisiae deletion strains, locus YOR136W, strain idh2, stronger effect = lower value 0.985 | S. cerevisiae deletion strains, locus YOR144C, strain elg1, stronger effect = lower value 0.993 | S. cerevisiae deletion strains, locus YOR184W, strain ser1, stronger effect = lower value 0.966 | S. cerevisiae deletion strains, locus YOR316C, strain cot1, stronger effect = lower value 0.987 | [25] 1 | [26] 0.998 | S. cerevisiae deletion strains, locus YPR119W, strain clb2, stronger effect = lower value 0.996 | S. cerevisiae deletion strains, locus YPR141C, strain kar3, stronger effect = lower value 0.975 | S. cerevisiae deletion strains, locus YPR163C, strain tif3, stronger effect = lower value 0.991 | S. cerevisiae deletion strains, locus YPR167C, strain met16, stronger effect = lower value 0.995 | S. cerevisiae deletion strains, strain wtn01, stronger effect = lower value 0.997 | [28] 0.983

CCN(CC)C(=O)N[C@H]1C=C2c3cccc4[nH]cc(c34)C[C@H]2N(C)C1
inactive: [1] 1.01 | S. cerevisiae deletion strains, locus YAL040C, strain CLN3, stronger effect = lower value 0.999 | S. cerevisiae deletion strains, locus YCL061C, strain MRC1 (second series), stronger effect = lower value 1.01 | S. cerevisiae deletion strains, locus YDR363W, strain ESC2, stronger effect = lower value 1.03 | S. cerevisiae deletion strains, locus YER002W, strain NOP16, stronger effect = lower value 1.01 | [12] 1.02 | [31] 1.01 | S. cerevisiae deletion strains, locus YNL175C, strain NOP13, stronger effect = lower value 0.996 | S. cerevisiae deletion strains, locus YNL197C, strain WHI3, stronger effect = lower value 1.01 | S. cerevisiae deletion strains, locus YNL224C, strain SQS1, stronger effect = lower value 1.02 | [22] 1.01 | S. cerevisiae deletion strains, locus YOR083W, strain WHI5 (second series), stronger effect = lower value 0.999 | [25] 0.998 | [26] 1

CCOC(=O)C1=C(N)Oc2ccc(Br)cc2C1C(C#N)C(=O)OCC (centres undefined)
inactive: [1] 0.934 | [2] 0.938 | S. cerevisiae deletion strains, locus YCL061C, strain MRC1, stronger effect = lower value 0.916 | [5] 0.957 | [7] 0.938 | [29] 0.963 | [9] 0.979 | [10] 0.959 | [11] 0.983 | [14] 0.986 | [18] 0.979 | [19] 0.964 | [20] 0.982 | [22] 0.992 | [25] 0.98
active: [3] 0.884 | [6] 0.648 | [8] 0.293 | [12] 0.88 | [13] 0.386 | [15] 0.379 | [16] 0.46 | [17] 0.669 | [31] 0.667 | [21] 0.61 | [23] 0.528 | [26] 0.472 | [27] 0.424
